# Test results reported in ChEMBL document CHEMBL3988442, “University of Dundee, Small-Polar-MMV Screening Library” (2021).
# Among all 69,000 compounds or so, about 420 (0.61%) showed an effect of 50% or more. What follows is part of a selection rich in strong results, with near analogues and random picks from the rest.
# Biological target: T1, Histidine--tRNA ligase (Leishmania infantum) (UniProt A4I591)
# T1 sequence (whole entry): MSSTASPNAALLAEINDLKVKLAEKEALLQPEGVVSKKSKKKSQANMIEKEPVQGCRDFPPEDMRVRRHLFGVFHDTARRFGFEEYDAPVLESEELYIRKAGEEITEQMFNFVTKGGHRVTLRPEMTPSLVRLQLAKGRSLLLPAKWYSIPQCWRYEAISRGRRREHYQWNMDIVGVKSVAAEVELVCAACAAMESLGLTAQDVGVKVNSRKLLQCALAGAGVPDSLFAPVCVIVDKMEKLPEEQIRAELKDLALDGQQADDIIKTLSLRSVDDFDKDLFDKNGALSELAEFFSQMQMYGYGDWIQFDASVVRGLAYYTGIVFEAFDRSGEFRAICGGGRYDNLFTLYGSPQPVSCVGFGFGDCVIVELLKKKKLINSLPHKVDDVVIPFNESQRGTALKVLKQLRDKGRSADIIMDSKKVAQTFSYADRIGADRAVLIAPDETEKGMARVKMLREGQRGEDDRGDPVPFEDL
# Assay: Leishmania infantum Histidine tRNA synthetase (LdHisRS)
# Format: functional
# Design: scale not given: in the data most compounds retested in dose-response had high values
# Settings: 30 µM
row,Compound,Percent Effect [%]
1,COc1cc(C(=O)N2CCO[C@H]3[C@H](OCC4CC4)CC[C@@H]32)ccc1F,12.1
2,CN(C)C[C@H]1C[C@@H]2CN(C(=O)c3ccco3)C[C@@H]2O1,10.3
3,OCCN1CCC2(CCc3cc(-c4ccoc4)ccc32)CC1,24
4,O=C1CCC(C(=O)Nc2ccc(=O)n(Cc3ccc(Cl)c(Cl)c3)c2)N1 (stereo not given),95.2
5,CCOc1c(Cl)cc(Cl)cc1CNCCCn1ccnc1,58.3
6,CS(=O)(=O)CC(=O)N1C[C@@H]2COC[C@]2(c2nnc(C3CC3)o2)C1,15.1
7,Cc1cccc(C)c1OCC(=O)Nc1cccn(C)c1=O,21
8,Nc1nc(N2CCCC(COc3ccc(F)cc3)C2)c2nc[nH]c2n1 (stereo not given),81.9
9,CC(C)c1cc(N2CC[C@H](F)C2)n2nccc2n1,22.2
10,NCC1Cc2cccc(-c3nccc(N4CCC(O)CC4)n3)c2O1 (stereo not given),34.3
11,Cn1nc2c(cc1=O)CN(CCN1CCCC1=O)CC2,4.39
12,CCOC(=O)c1n[nH]cc1-c1cncn1CCCn1nc(C)cc1C,13.1
13,Cn1cc(CNc2cnn(CCO)c2)c(-c2ccncc2)n1,21.9
14,N#Cc1ccc(C(=O)N2C[C@H](OCc3cccnc3)[C@H]3COC[C@H]32)cc1,6.94
15,CO[C@@H]1CC[C@H]2[C@H]1OCCN2C(=O)C1CCOCC1,23.1
16,O=C(N[C@H]1CCCC[C@@H]1O)c1ccc2nc(-c3ccccc3)[nH]c2c1,3.96
17,COc1ccc(CC(=O)N2CC[C@@H]3[C@H](CC2)N(C)CCS3(=O)=O)cc1,17.1
18,O=C(c1ccnnc1)N1C[C@H]2CN(Cc3cccc(F)c3)C(=O)[C@H]2C1,0.917
19,CCn1ncc(CN2C[C@@H]3CCCN3C[C@H]2CCSC)c1C,-58
20,Cc1ccsc1C(=O)Nc1cc(Br)c(=O)n(C)c1,107
21,CN(C(=O)c1ccccc1NCC(=O)O)C(C1CC1)C1CC1,-4.2
22,CCN(CC1CCOCC1)C(=O)Cn1cccc(C(F)(F)F)c1=O,13.2
23,Cc1cnccc1-c1cnn(CCNC(=O)c2ccncc2)c1C1CC1,-1.42
24,Cn1cccc(NC(=O)N2CCC(Cc3ccccc3)C2)c1=O (stereo not given),106
25,NC(=O)c1ccc(N2CCCCC2)c(NC(=O)c2ccc(Br)cc2)c1,20.4

row,Compound,Percent Effect [%]
1,COc1ccccc1CN(C)C(=O)CN1CC(n2nc(C)cc2C)C1,40.2
2,O=C([C@@H]1C[C@@H]2CCN(C3CCOCC3)C[C@H]2O1)N1CCCC1,6.94
3,O=C(N1CCOCC1)[C@@]12CCO[C@@H]1CCN(CC1CCCCC1)C2,-3.88
4,Cc1noc(C)c1CC(=O)N1CCC(Nc2cccnn2)CC1,12.5
5,CN(C)[C@H]1COC[C@@H]2CN(Cc3ccc4c(c3)OCO4)C[C@@H]21,16.2
6,O=C(c1cc(-c2ccco2)cs1)N1CCOCC1,25
7,CN(C)S(=O)(=O)N1C[C@H]2CCC[C@@]2(COCc2ccccn2)C1,-17.6
8,Cc1cc(-c2nn(C)c(Cl)c2CN2CC[C@H](CO)[C@@H](O)C2)no1,2.78
9,O=S(=O)(C1CC1)N1CCO[C@H]2[C@H](OCC3CC3)CC[C@@H]21,5.56
10,Cn1ncc2c1NC(=O)CC2c1c(F)cccc1Cl (stereo not given),20
11,Cc1cnccc1-c1cnn(CCNC(=O)c2ccccn2)c1C1CC1,4.25
12,NCC1Cc2cc(-c3nccc(N4CCC(O)CC4)n3)cc(F)c2O1 (stereo not given),51.4
13,Cc1ccc(C)c(OC(C)C(=O)NCc2cccnc2)c1 (stereo not given),0
14,Clc1cc(NCc2nccs2)nc2[nH]ccc12,22.9
15,Cn1cccc1C(=O)N1CCO[C@@H]2CN(Cc3ccco3)C[C@@H]2C1,11.8
16,Cn1cc(C(=O)N[C@@H]2CN(Cc3cccnc3)[C@@H]3CCCO[C@@H]32)cn1,22.9
17,OCCNc1cc(-c2nccnc2N2CCCC2)c2cc[nH]c2n1,62.8
18,COc1ncc(C)cc1NC(=O)COCC(F)(F)F,77.8
19,Cc1nc(CN2CCc3nc(N4CCCC4)nc(NC(C)C)c3C2)cs1,92.3
20,Cn1cc(NS(=O)(=O)c2ccc(C(F)(F)F)cc2)ccc1=O,38.2
21,CCN1c2ccc(-c3cncn3CCCn3ccnc3C)cc2CC1C (stereo not given),48.3
22,COc1cccc(OCC(=O)N(C)c2cccnc2N(C)C)c1,10.2
23,CN(C)CCn1c(=O)oc2ccc(NC(=O)CC(C)(C)C)cc21,37.9
24,CN(C)CC(=O)N1CCC2(CCc3ccc(-c4ccncc4)cc32)CC1,22.4
25,Clc1cc(NCc2ncc[nH]2)nc2[nH]ccc12,10.8

row,Compound,Percent Effect [%]
1,CNc1[nH]nc(N)c1C(=O)Nc1ccc(OC)cc1,27.5
2,CC(C(=O)Nc1ccc(Cl)cn1)N1CCc2nn(C)c(=O)cc2C1 (stereo not given),102
3,CN1CCO[C@@H]2CN(C(=O)NCc3cccc(F)c3)CC[C@@H]2C1,4.54
4,COCCN1C[C@H]2CN(C(=O)c3ccno3)CCN2C1=O,11.1
5,Cn1ccnc1Sc1ccc(N)cn1,91
6,COc1ccc(NC(=O)N2CCCC2c2ccncc2)cn1 (stereo not given),13.2
7,CS(=O)(=O)CCOCCNc1cncc(Br)c1,53.2
8,COc1ccsc1C(=O)Nc1cc(Cl)c(=O)n(C)c1,103
9,CN(CCCOc1ccccc1Cl)C(=O)CN1CCNC1=O,24.8
10,CCCc1ccc(CN2CCN(c3ncccn3)[C@@H]3CS(=O)(=O)C[C@@H]32)o1,13.2
11,c1cnc(N2CCO[C@H]3[C@H](OCc4cccnc4)CC[C@@H]32)nc1,-9.73
12,Cc1ccnc(C(=O)N2C[C@@H]3CN(S(C)(=O)=O)CCO[C@@H]3C2)c1,8.77
13,Cn1cc(NC(=O)CCc2ccsc2)ccc1=O,103
14,Cc1nnc(N2CCc3cnc(C(C)C)nc3C2)c(C#N)c1C,46.7
15,COc1ccc(C(NCc2ccc(C#N)cc2)C2CC2)cc1 (stereo not given),29.1
16,COCc1nc2cc(NCc3ccc(C)o3)ccc2o1,102
17,COc1ccc(CNC(=O)Nc2ccc(S(=O)(=O)C(F)F)cc2)cc1,18.3
18,O=C([C@H]1C[C@@H]2[C@@H](C1)OCCN2CC1CC1)N1CCCC1,19.3
19,COc1cc(CN2CCN(c3cccc(OC)c3)C(=O)C2)cc(OC)c1,18.3
20,Cc1cc2nc(SCC(=O)N3CCCCC3)n(C)c(=O)c2[nH]1,10.5
21,CCCc1ccc(S(=O)(=O)Nc2ccc(=O)n(C)c2)cc1,29.1
22,O=C(C1CCCC1)N1C[C@@H]2CCN(c3cnccn3)C[C@@H]2C1,30.3
23,Cc1ccc(C(=O)N2CCn3cnc(COCC4CC4)c3C2)cn1,15
24,O=C(NC[C@H]1CCCC[C@H]1O)c1ccc2nc(-c3ccco3)[nH]c2c1,63.4
25,Cc1ccnc(N2CCN(C[C@]3(O)CCCN4CCCC[C@@H]43)CC2)c1,2.86
